D2 ag-1 = HTS Assay for Allosteric Agonists of the Human D2 Dopamine Receptor: Primary Screen for Agonists | D(2) dopamine receptor (Homo sapiens), P14416 | HEK293 T-REx D2 cells, calcium flux agonist mode | activation, % at 2 µM | 340,000 compounds, 0.53% hits | AID 485358, 2010;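 active means activation over 3 SD above normal in the single-dose calcium agonist read, cut at about 30% in these data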
Target sequence (P14416 whole entry, looked up): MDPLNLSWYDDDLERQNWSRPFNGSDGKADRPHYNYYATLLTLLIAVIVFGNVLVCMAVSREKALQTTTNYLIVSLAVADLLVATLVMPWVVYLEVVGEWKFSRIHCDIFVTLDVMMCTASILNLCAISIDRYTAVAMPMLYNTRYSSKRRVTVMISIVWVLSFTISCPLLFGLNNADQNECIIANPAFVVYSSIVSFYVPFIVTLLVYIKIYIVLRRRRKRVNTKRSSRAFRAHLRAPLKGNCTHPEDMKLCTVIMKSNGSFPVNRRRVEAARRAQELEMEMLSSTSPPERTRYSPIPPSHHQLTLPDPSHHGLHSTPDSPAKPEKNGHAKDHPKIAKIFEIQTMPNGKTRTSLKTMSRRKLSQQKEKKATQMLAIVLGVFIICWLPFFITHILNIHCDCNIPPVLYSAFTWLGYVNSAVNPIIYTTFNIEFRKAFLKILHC
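Tetracycline-induced HEK293 Trex cells with D2 receptor force-coupled to calcium signaling, plated overnight at 30 C and loaded with no-wash calcium dye. Calcium flux read kinetically for 180 s after compound addition; responses flag agonists.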
D2 ag-2 = Beta-Arrestin HTS for Positive Allosteric Modulators of the Human D2 Dopamine Receptor: Agonists; D(2) dopamine receptor (Homo sapiens), P14416; DiscoveRx PathHunter D2 beta-arrestin, luminescence, 90 min; 100% = 57 uM dopamine signal; activation, % (concentration not given with the values); 360,000 compounds, 0.084% hits; AID 624465, 2012; in the data active means activation above about 40%; inconclusive means between about 15% and that limit
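Agonist mode: compounds alone added to overnight-plated D2 PathHunter cells for 90 min at 37 C, with 57 uM final dopamine (EC100) defining full response. Beta-arrestin recruitment detected by chemiluminescent reagent, read after 1 h at ambient temperature.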
D2 PAM-1 = HTS Assay for Positive Allosteric Modulators of the Human D2 Dopamine Receptor: Primary Screen for Potentiators; D(2) dopamine receptor (Homo sapiens), P14416; potentiation, % at 10 µM; 340,000 compounds, 0.34% hits; HEK293 T-REx D2, calcium flux, EC20 dopamine potentiation;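 active means potentiation over 3 SD above the plate norm, cut at about 30% in these data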
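Tetracycline-induced HEK293 T-REx cells force-coupled to calcium signalling expressed D2; compounds were pin-added after a 10 s baseline, read kinetically 180 s, then an EC20 dopamine challenge followed with a further 180 s calcium read.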
LDHA block = qHTS assay for inhibitors of human lactate dehydrogenase | L-lactate dehydrogenase A chain (Homo sapiens), P00338 | purified LDHA, NADH/diaphorase-resazurin fluorescence; hits give low values | activity change, % (values are at about 110 or 230 µM) | 480,000 compounds, 0.15% hits; in the data active means activity change below about -30%; inconclusive means mostly about -25% to -30%
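Enzyme activity of human lactate dehydrogenase 5 (2 nM; 0.06 mM NADH, 0.2 mM pyruvate, 5 min, RT) is measured via a resazurin/diaphorase fluorescence readout of residual NADH.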
D2 PAM-2 = Beta-Arrestin HTS for Positive Allosteric Modulators of the Human D2 Dopamine Receptor: Potentiators; DiscoveRx D2 beta-arrestin cells, luminescence, 90 min; 100% = 57 uM dopamine signal; potentiation, % (test concentration not listed); 360,000 compounds, 0.23% hits; in the data active means potentiation above about 50%; inconclusive means mostly about 30% to 49%
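PathHunter D2 cells, attached overnight at 37 deg C, received compound in DMSO plus dopamine at EC20 (50 nM final) for 90 min at 37 deg C. Beta-arrestin recruitment was read as luminescence after 1 h with detection reagent at ambient temperature.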
D2 antag = HTS Assay for Allosteric Antagonists of the Human D2 Dopamine Receptor: Primary Screen for Antagonists; AID 485344, 2010; 340,000 compounds, 2% hits; inhibition, % at 10 µM; HEK293 TREx D2 cells, calcium flux, dopamine EC80; D(2) dopamine receptor (Homo sapiens), P14416; in the data active means inhibition above about 30%; inactive means below that, where a call was filed
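Inhibition of EC80 dopamine-driven calcium flux, recorded kinetically, defines activity here; cells are a tetracycline-induced HEK293 T-REx line expressing force-coupled D2.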
A number is an active result; . = inactive; ? = inconclusive; / = no result given; ! = a repeat was not active. In the library only some 2.1% were active in any assay of this set; here they are far more common.

SMILES	D2 ag-1	D2 ag-2	D2 PAM-1	LDHA block	D2 PAM-2	D2 antag
CCc1c(C)sc(NC(=S)N2CCN(C(=O)C3CCCO3)CC2)c1C(=O)OC (stereo not drawn)	.	.	.	.	.	.
Cc1ccc(NC(=S)NC2CCN(Cc3ccccc3)CC2)cc1C	.	.	.	.	?	78
CCOC(=O)c1cc(-c2ccc(OC)cc2)n(CCC(=O)NCCN2CCC(C)CC2)c1C	.	.	.	.	.	66
O=Cc1cccc2[nH]ccc12	/	/	/	.	/	/
CC(C)Nc1nc(Cl)nc(NN(C)c2nc(N(C)C)nc(N(C)C)n2)n1	.	.	.	.	.	34
CC1=Nc2ccc(Br)cc2C(c2ccccc2)N1CC(=O)NN (stereo not drawn)	.	.	.	.	.	36
Cc1nc2ccccc2c2oc(C(=O)N3CC(C)CC(C)C3)cc12 (stereo not drawn)	.	.	31	.	.	.
CCOC(=O)c1ccc(N2C(=O)Cc3ccccc3C2=O)cc1	.	.	.	.	.	.
NC(=O)C1(c2ccccc2)CC1c1ccccc1 (stereo not drawn)	/	/	/	.	/	/
C=CCn1c(N)c(-c2nc3ccccc3n2C)sc1=S	.	.	31	.	.	.
O=C(Nc1ccc(O)cc1C(=O)O)c1ccc2c(c1)C(=O)N(Cc1ccco1)C2=O	.	.	.	.	.	.
Cc1ccc(CNc2nc3cc(-c4ccccc4)sc3c(=O)n2C)c(C)c1	/	53	/	.	.	/
N/C(Cc1ccc(Cl)cc1Cl)=N\OC(=O)Cc1cccs1	.	.	.	.	.	.
FC(F)Oc1ccc(N=C2SCC3CCCCN23)cc1 (stereo not drawn)	.	.	36	.	.	.
CC(Sc1nc(-c2ccc(F)cc2)cs1)C(=O)Nc1ccc(Cl)cn1 (stereo not drawn)	.	.	.	.	.	.
Cc1cccc(Cn2c(SCc3ccccc3)nc3c2c(=O)[nH]c(=O)n3C)c1	/	/	/	.	/	/
COC(=O)C1C(C(=O)OC)C2(OC(c3ccccc3)=CC2=O)C12OC(c1ccccc1)=CC2=O (stereo not drawn)	/	/	/	.	/	/
CC1(C)Cc2c(sc(/N=C/N3CCCC3)c2C#N)C(C)(C)N1	.	.	.	.	.	33
NC(=O)C1=C[C@H](c2ccc3c(c2)OCO3)C[C@H](OCc2ccc(CO)cc2)O1	.	.	.	.	.	33
COc1ccccc1-c1csc(N2N=C(C)CC2c2cc(OC)c(OC)c(OC)c2)n1 (stereo not drawn)	/	/	/	.	/	/
C/C(=N/NC(=O)CN(c1ccccc1)S(=O)(=O)c1ccccc1)c1ccccc1O	.	.	.	.	.	52
Nc1cc(Cl)nnc1Cl	.	.	.	.	.	36
COc1ccc(Br)cc1/C=C(\C#N)C(N)=C(C#N)C#N	/	/	/	.	/	/
CCN1CCN(C(=O)c2oc(=O)c3ccccc3c2-c2ccc(C)cc2)CC1	.	.	.	.	.	59
O=C(CCN1C(=O)CSc2ccccc21)Nc1ccc(OC(F)(F)F)cc1	.	.	.	.	.	51
SMILES	D2 ag-1	D2 ag-2	D2 PAM-1	LDHA block	D2 PAM-2	D2 antag
CC1(C(=O)NCc2ccc(F)cc2)Oc2ccccc2NC1=O (stereo not drawn)	.	.	.	.	.	76
Cc1ccc(N2C(=O)C3C4C=CC(C4)C3C2=O)cc1 (stereo not drawn)	.	.	51	.	.	.
Clc1cccc(OCCCCN2CCCCC2)c1	.	.	.	.	.	76.8
COc1cccc(/C=C/C(=O)Nc2ccc3c(c2)OCCO3)c1OC	.	.	.	.	.	69
COc1cccc(NC(=O)CN(CCc2ccccc2)S(=O)(=O)c2ccc(Cl)cc2)c1	.	/	.	-59	/	/
Cc1cccc(CN2CCN(c3ccccn3)CC2)c1	/	46	/	.	92	/
O=C(Cn1nc(-c2cccs2)c2ccccc2c1=O)NCCc1ccc(Cl)cc1	/	/	/	.	/	/
Cc1cccc(-c2nc(Nc3ccc(C(=O)O)cc3)c3ccccc3n2)c1	/	/	/	-39	/	/
CCN1C(=S)SC(=O)C1=C1C=C(C)N(Cc2ccco2)C(C)=C1	/	.	.	.	.	/
c1ccc(Oc2ncnc3scc(-c4ccccc4)c23)cc1	/	/	/	.	/	/
C=CCN(CC=C)S(=O)(=O)c1ccc(F)cc1	.	.	.	.	.	30.9
CCN1C(=S)SC(=O)C1=C1C=C(C)OC(C)=C1	.	.	.	.	.	57
Cc1ccccc1C(=O)N1CCC(C(=O)N2CCN(Cc3ccc4c(c3)OCO4)CC2)CC1	/	.	/	.	.	/
Cc1ccc(Cc2c(C)nc3c(-c4ccccc4)c(C)[nH]n3c2=O)cc1	.	/	.	.	/	/
Cc1ccc(CNC(=O)NC(=O)C(F)(F)F)cc1	/	/	/	.	/	/
Cn1c(SCc2csc(-c3ccc4c(c3)OCO4)n2)nnc1C1CCCCC1	/	/	/	.	/	/
NC(N)=Nc1cc2ccccc2c2ccccc12	68	/	.	/	/	38
O=c1[nH]c(-c2cccc(O)c2)nc2c1Cc1c(ccc3ccccc13)O2	/	/	/	.	/	/
O=S(=O)(Nc1c(O)ccc2ccccc12)c1cccc2ccccc12	/	?	/	.	?	/
N#CCC(=O)Nc1ccc(C(=O)OCc2ccc(Cl)c(Cl)c2)cc1	/	/	/	.	/	/
Cc1cc(C)nc(SCCCNCc2c(F)cccc2Cl)n1	/	.	/	.	.	/
Cc1ccc(NC(=S)NC2CCN(Cc3ccccc3)CC2)cc1	.	.	.	.	.	84
CC(C)Cc1ccc(C(=O)/C=C/c2ccc(C(=O)O)cc2)cc1	/	/	/	.	/	/
Cc1sc2nc(CSC(C)C(=O)NC3(C#N)CCCCC3)[nH]c(=O)c2c1C (stereo not drawn)	.	.	.	.	.	38
O=[N+]([O-])c1ccc2nc(C(F)(F)F)[nH]c2c1	/	/	/	.	/	/
Cc1ccc(NC(=S)N(CCCN2CCCC(C)C2)Cc2ccco2)cc1C (stereo not drawn)	/	.	.	.	.	46
CCOc1ccc(-c2nc(C#N)c(NCc3ccc4c(c3)OCO4)o2)cc1	.	.	.	-31!	.	.
